# Measured values taken from PubChem BioAssay AID1259318 (Sanford-Burnham Center for Chemical Genomics, 2017).
# In all, about 370,000 compounds went through this assay and about 3,000 (0.81%) were called active. The list comes from a sample in which actives are over-represented; it also holds similar structures and randomly drawn compounds. Values without a mark were called inactive.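 Rule for the calls: active = activity above about 14% (limit read from the data; passing the limit was not always enough); inactive = the rest.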
# Biological target: Nuclear receptor subfamily 1 group D member 1 (Homo sapiens) (UniProt P20393)
# Sequence (P20393 whole entry, looked up): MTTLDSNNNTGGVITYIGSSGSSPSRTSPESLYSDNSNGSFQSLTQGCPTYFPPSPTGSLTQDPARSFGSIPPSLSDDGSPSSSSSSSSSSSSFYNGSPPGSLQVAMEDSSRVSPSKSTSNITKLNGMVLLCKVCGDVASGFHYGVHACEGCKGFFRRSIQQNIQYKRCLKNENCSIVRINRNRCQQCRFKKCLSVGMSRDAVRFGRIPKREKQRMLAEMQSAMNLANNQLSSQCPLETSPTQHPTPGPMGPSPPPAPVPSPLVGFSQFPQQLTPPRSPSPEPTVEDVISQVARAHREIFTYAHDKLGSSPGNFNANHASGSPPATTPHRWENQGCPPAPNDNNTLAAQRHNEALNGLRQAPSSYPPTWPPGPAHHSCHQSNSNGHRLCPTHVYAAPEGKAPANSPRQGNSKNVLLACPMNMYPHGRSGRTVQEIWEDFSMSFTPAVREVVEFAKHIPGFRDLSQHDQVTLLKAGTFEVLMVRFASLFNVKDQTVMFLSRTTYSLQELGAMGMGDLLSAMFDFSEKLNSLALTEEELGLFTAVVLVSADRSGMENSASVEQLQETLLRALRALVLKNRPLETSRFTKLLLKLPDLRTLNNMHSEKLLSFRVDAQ
# Assay: modulators of Rev-erb alpha DNA binding, primary screen, biochemical, FITC-DNA, fluorescence polarization, uHTS (AID 1259318);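 note: 0% = DMSO wells with 35 nM protein and 100% = DMSO wells with 750 nM protein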
# Details: Rev-erbα–FITC-DNA binding, 90 min, at 10 µM, active compounds read high
row,Compound,activity
1,O=C(CSc1ncnc2c1oc1ccccc12)NC1CCCC1,-1.38%
2,C[C@@H](CN1C2=NC[C@@H](Cc3ccccc3)N2C[C@H]1Cc1ccc(O)cc1)NC(=O)CCC1CCCCC1,-3.34%
3,O=C(NCCCc1ccccc1)[C@H](Cc1ccccc1)NC1(C(=O)NCCc2c[nH]c3ccccc23)CCC1,1.61%
4,CC(=O)c1c(N2CCOCC2)nc(=S)n(Cc2ccccc2)c1C,-2.43%
5,CC(C(=O)N=Nc1c(O)n(C)c2ccc(Br)cc12)n1cnc2ccccc2c1=O (configuration not stated),2.88%
6,COc1ccc(-c2csc3ncnc(Oc4ccc5c(C)cc(=O)oc5c4)c23)cc1,3.46%
7,CC1CC2C3CCC4=CC(=O)C=C[C@]4(C)[C@@]3(F)[C@@H](O)C[C@]2(C)[C@@]1(O)C(=O)CO (some centres not stated),0.08%
8,COc1ccc(CNC(=O)C2CCN(C(=O)c3ccccc3)CC2)cc1,1.27%
9,COc1cc2cc(CN(CCN3CCCC3)C(=O)Nc3ccccc3Cl)c(=O)[nH]c2cc1OC,1.22%
10,C/C=C/C=C/C(=O)OCC(=O)Nc1ccc(Cl)cc1,-1.79%
11,COC(=O)c1sc(NC(=O)c2ccc(OC)cc2OC)nc1C,28.7% (active)
12,O=C(NCc1cccnc1)c1ccc(CS(=O)(=O)c2ccc(Br)cc2)o1,-2.47%
13,Cc1c[nH]c2cccc(-c3ccc(Cl)cc3)c12,4.69%
14,CCc1cccc(NC(=S)N(CCN(C)C)C2CCN(C(C)C)CC2)c1,-2.21%
15,Cc1ccc(-n2c(COc3ccccc3)nnc2SCC(=O)Nc2ccc3c(c2)OCCO3)cc1,1.23%
16,CCOc1cc(-c2conc2N)cc(OCC)c1OCC,-2.64%
17,C=CCNC(=O)c1ccc2c3n(nc2c1)-c1ccc(C)cc1CO3,0.44%
18,COc1ccc(S(=O)(=O)N(C)CC(=O)NCCCN2CCOCC2)cc1Cl,3.3%
19,CC(C)CN(C(=O)c1cccc(S(=O)(=O)N2CCCCC2)c1)C1CCS(=O)(=O)C1 (configuration not stated),5.44%
20,CC(C)C(C)NC(=O)COc1ncnc2ccccc12 (configuration not stated),1.73%
21,CCc1ccc(C(=O)NNC(=O)C2CCN(c3ncnc4sc(C)c(C)c34)CC2)cc1,-5.39%
22,O=C(Nc1ccc(F)c(Cl)c1)C1CCN(S(=O)(=O)c2cccnc2)CC1,-4.36%

row,Compound,activity
1,CC1(C)C2CC[C@]3(C)C(C(=O)C=C4[C@@H]5C[C@@](C)(C(=O)O)CC[C@]5(C)CC[C@]43C)[C@@]2(C)CC[C@@H]1O (some centres not stated),-5.93%
2,CCCc1nnc(NC(=O)CCC(=O)NC2CC2)s1,-1.12%
3,c1ccc2c(-c3nn4nnnc4c4ccccc34)cccc2c1,28.7% (active)
4,Cc1cc(NC(=O)CSc2nc(C(C)C)nc3sc4c(c23)CCC(C)C4)no1 (configuration not stated),58.2% (active)
5,CCc1ccc2c(c1)NC(=O)C2(C)Cc1ccc(OC(F)(F)F)cc1 (configuration not stated),4.7%
6,Cc1cc(C(F)(F)F)nc(SCC(=O)Nc2nccs2)n1,-6.74%
7,N#Cc1c(-c2ccc(F)cc2)cc(C2CC2)nc1SCC(=O)c1cccs1,174% (active)
8,CCC1(C)NC(=O)N(CC(=O)N2CCN(c3cccc(Cl)c3)CC2)C1=O (configuration not stated),-2.92%
9,Cc1ccc(C)c2c1cc(C)c1nnc(SCC(=O)Nc3cccc(C(=O)O)c3)n12,-2.26%
10,CN1/C(=c2/s/c(=C3/C(=O)N(c4ccccc4)NC3=Nc3ccccc3)n(C)c2=O)C(C)(C)c2ccccc21,42.5% (active)
11,N#Cc1ccccc1Sc1ccccc1C(=O)OCC(=O)NC1CCCCC1,61.4% (active)
12,Cc1cc(/C=C(/C#N)C(=O)Nc2ccc(Cl)cc2)c(C)n1-c1cccnc1,23.3% (active)
13,COc1ccc(-c2ccc3nnc(SCC(=O)Nc4ccc(NC(C)=O)cc4)n3n2)cc1,-7.04%
14,Cc1ccc(-n2nc3cc(C)c(NC(=O)c4cccnc4)cc3n2)cc1,36.7% (active)
15,NC(=O)CCCC1=NS(=O)(=O)c2ccccc2N1,-0.09%
16,CCc1ccc2c(c1)cc(CN(C(=S)Nc1ccccc1Cl)C1CC1)c1nnnn12,18.7% (active)
17,Cc1[nH]c2ccccc2c1CC(=O)Nc1ccc(Nc2cccnc2)c(-c2cccc(Cl)c2)c1,3.32%
18,CCOC(=O)C1=CN(Cc2ccc(Br)cc2)S(=O)(=O)N(C)C1C (configuration not stated),-0.38%
19,CCOc1ccc(C2NC(=S)NC3=C2CCc2ccccc23)cc1 (configuration not stated),7.82%
20,CO/N=C(\C(=O)N[C@@H]1C(=O)N2C(C(=O)O)=CCS[C@H]12)c1csc(N)n1,-1.64%
21,O=S1(=O)CC(N2CCN(Cc3ccccc3F)CC2)CN1Cc1cn(Cc2ccccc2)nn1 (configuration not stated),-7.27%
22,Cc1cc(Nc2cccc(C)c2C)n2ncnc2n1,0.88%

row,Compound,activity
1,Cc1[nH]c2ccccc2c1SCC(=O)Nc1nccs1,4.6%
2,Cc1ccc2c(C(=O)CN3CCCC3)c(C)[nH]c2c1,-0.66%
3,CCOc1cc(-c2cc(-c3ccc(OC)cc3)nc(N)c2C#N)ccc1O,31.7% (active)
4,CCn1c(SCC(=O)N(C)C2CCS(=O)(=O)C2)nnc1-c1cccs1 (configuration not stated),1.18%
5,COc1ccccc1C(=O)Oc1ccc(N2C(=O)CCC2=O)cc1,-3.5%
6,COCCCNC(=O)CNC(=O)c1nn(-c2ccc(OC)cc2)c(=O)c2ccccc12,-5.1%
7,C=C1C(C(C)C)N(C)C2=NC(c3ccccc3)CC(=O)N12 (configuration not stated),0.81%
8,CCOc1cccc(C(=O)Nc2nnc(-c3cccs3)s2)c1,23.2% (active)
9,CCN1CCN(C(=O)Cn2nc(C)n3c(cc4c(OC)cccc43)c2=O)CC1,-9.03%
10,O=C1C(=O)N(Cc2ccc(-c3ccsc3)cc2)c2ccc(OC(F)(F)F)cc21,-0.04%
11,COC(=O)c1ccc(OCC(O)CN(CCO)CC(O)Cn2ccc3ccccc32)cc1 (configuration not stated),4.36%
12,Cc1cccc(OCCC(=O)Nc2cc(S(=O)(=O)N3CCCCC3)ccc2N2CCOCC2)c1,-0.99%
13,O=C(NC1CCC1)c1ccc(C#Cc2cccc(F)c2)c[n+]1[O-],1.34%
14,Cc1cc(C)c(/C=C2\C(=O)Nc3ccccc32)[nH]1,22.7% (active)
15,COc1cccc(CNC(=O)[C@H]2CCCN2C(=O)[C@H]2CCCN2C(=O)C2CCCCC2)c1,4.65%
16,Clc1ccc2nc(CSc3ccccc3)cn2c1,6.58%
17,Cc1cc(=O)oc(C)c1C(=O)NC1CC(C)(C)NC(C)(C)C1,-3.78%
18,Cc1sc2ncnc(N3CCC(C(=O)Nc4nc5ccc(Cl)cc5s4)CC3)c2c1C,42.2% (active)
19,C=CCn1c(=NC(=O)c2ccc(S(=O)(=O)N3CCCC3)cc2)sc2cc(NC(C)=O)ccc21,51.5% (active)
20,COc1ccc(-c2c(C#Cc3ccsc3)c3cc(-c4ccc(CN5CCOCC5)cc4)ccc3n2C)cc1,3.65%
21,COc1ccccc1NC(=O)c1cc(N2C(=O)C3C4CCC(C4)C3C2=O)ccc1Cl (configuration not stated),-4.24%
22,COc1cccc(-c2cc(CNC(=O)[C@@H](Cc3ccccc3)NC(=O)[C@H]3O[C@@H](n4cnc(C(N)=O)n4)[C@H](O)[C@@H]3O)no2)c1,3.31%

row,Compound,activity
1,Cc1ccc2nc(C)c3c(c2c1)N(c1ccccc1)CC3,8.49%
2,Cc1ccc(SCC2=NNC(=O)C2)cc1,-1.27%
3,CCCCNC(=O)CSc1nccn1Cc1ccccc1,-5.53%
4,COc1cc(NS(=O)(=O)c2ccc(NC(=O)c3ccc(S(=O)(=O)N4CCCCC4)cc3)cc2)ncn1,-7.53%
5,CC(=O)c1ccc(S(=O)(=O)N2CCN(c3nc4c(C)c(C)ccc4cc3C#N)CC2)cc1,223% (active)
6,Cc1ccccc1NC(=O)C1CCN(c2ncccn2)CC1,4.79%
7,CCOc1ccc2c(c1)cc(CN(C(=O)CC)C1CCCCC1)c1nnnn12,-0.47%
8,O=C(Nc1nnc(-c2ccccc2F)s1)c1ccccc1F,23.9% (active)
9,CCOC(=O)c1ccc(NC(=S)Nc2cc(C)cc(C)n2)cc1,25.7% (active)
10,C[C@H]1CCC/C=C/C(=O)c2c(O)cc(O)cc2CC(=O)O1,-5.09%
11,CCCC(=O)Nc1ncnc2c1ncn2C1O[C@@H]2COP(=O)(O)O[C@H]2[C@H]1OC(=O)CCC (some centres not stated),-3.72%
12,COC(=O)c1cccc(Cn2ccc3ccc(-c4ccc5ccn(C(=O)c6ccccc6C)c5c4)cc32)c1,40% (active)
13,Cc1nc2c(c(C)nn2-c2ccccc2)c(C)c1C,9.78%
14,CCOC(=O)N1CCN(C(=O)COCc2cc(-c3ccc4c(c3)OCO4)on2)CC1,2.06%
15,O=C(Nc1ccccc1F)c1ccccc1-c1ccccc1,8.73%
16,Cc1ccc(-c2nc3c(Cl)cc(C(F)(F)F)cn3c2Cc2cccc(Cl)c2)cc1,-1.02%
17,COC(=O)Nc1ccc(S(=O)(=O)N(C)CC(F)(F)C(F)F)cc1,3.77%
18,COc1ccccc1NC(=O)C(CC(=O)O)Cc1cc(C)cc(C)c1 (configuration not stated),-2.91%
19,O=C(N[C@H]1CC[C@H](CC(=O)N2CCCCC2)O[C@@H]1CO)c1cccc(F)c1,3.8%
20,CCCCN(C)Cc1c(C)[nH]c2ccc(Cl)cc2c1=O,3.27%
21,CCOC(=O)c1sc(=NC(=O)c2ccc(Br)cc2)n(C)c1C,51.4% (active)
